# Measurements as given in ChEMBL document CHEMBL4513216, “Probing the Open Global Health Chemical Diversity Library for Multistage-Active Starting Points for Next-Generation Antimalarials” (ACS Infect Dis, 2020).
# Out of some 68,000 compounds screened, about 2,700 (4%) showed an effect of 50% or more. The sample holds strong results, similar compounds and a random draw of the others, so the mix is not that of the screen.
# Tested on: Plasmodium berghei
# Assay: Screen against P. berghei liver stage (PbLuc), transformed with Luciferase, at 2uM
# Assay type: functional, HepG2
# Conditions: tested at 2 uM
row,Structure (SMILES),INHIBITION
1,O=C(N1CCOCC1)N1CCc2[nH]nc(COc3cccc(Cl)c3)c2C1,5.04%
2,Cc1ccncc1NC(=O)C1CSc2ncc(C)c(=O)n2C1 (stereo not drawn),13.95%
3,CN(C)CC(=O)N1CCC2(CC1)COCCN(Cc1ccncc1)C2,32.66%
4,O=C(NCc1ccco1)N1CCC(n2ccc(C(F)(F)F)n2)CC1,-43.09%
5,O=C1NCCCCC1NCc1csc(-c2ccc(F)cc2)n1 (stereo not drawn),13.91%
6,CSCC[C@@H](CO)n1ccnc1-c1nccn1C,17.37%
7,Cc1cnc(CNCc2cnc(-c3ccccc3C)s2)cn1,58.53%
8,CS(=O)(=O)c1ccc(C(=O)N2CCCC(n3cncn3)C2)o1 (stereo not drawn),-15.41%
9,Cc1cnn(CCNCc2c(C)nn(C)c2Cl)c1,56.15%
10,COCCN1C(=O)CCC12CCCN(Cc1ccccc1F)C2 (stereo not drawn),7.88%
11,O=c1c2ccccc2ncn1Cc1cc(C2CC2)[nH]n1,34.98%
12,CCNC(=O)N(C)Cc1ccc(SC)c(OC)c1,-53.99%
13,O=C1CC(c2ccncc2)C2(CCN(Cc3ccc(F)cc3)CC2)N1 (stereo not drawn),6.03%
14,COCCC1(CNC(=O)Nc2ccnc(C)c2)CCCC1,-37.69%
15,Cn1cnnc1SC1CCc2ccccc2NC1=O (stereo not drawn),21.31%
16,O=C(CCC1CCCC1)NCCn1nc(C2CCNC2)c2cccnc21 (stereo not drawn),34.24%
17,CCc1ccc(C(=O)N2CCCC(CNS(C)(=O)=O)C2)o1 (stereo not drawn),-23.94%
18,O=C(c1cnccn1)N1CCCC(Cc2cccc3ncccc23)C1 (stereo not drawn),-3.58%
19,CC1(C)CC1(C(=O)N1CC(c2cccnc2)C1)c1ccccc1F (stereo not drawn),14.82%
20,CN1CCCN(C(=O)NCCNc2ncccn2)CC1,-3.93%
21,Cc1cnn(CC2CCCN2Cc2cc(C)no2)c1 (stereo not drawn),-4.43%
22,COc1ccc(N2CCC(NC(=O)c3ccc(C#N)cc3)CC2)cc1,45.62%

row,Structure (SMILES),INHIBITION
1,Cc1cc2nc(CO[C@H]3CN(C4CCC4)C[C@H]3F)[nH]c2cc1C,46.17%
2,O=C([C@H]1C[C@@H]2CCN(c3cccc(F)c3)C[C@H]2O1)N1CCCC1,39.51%
3,Cc1cc(C)c2ncn(CCOCCO)c(=O)c2c1,24.55%
4,CCc1nc(C)c(CN2CCN(c3ncnc4c(C)csc34)CC2)[nH]1,-3.25%
5,Cc1cc(C(=O)N2CCN(c3nc4c(C(C)C)cccc4s3)CC2)on1,61.06%
6,Cc1nccn1C1CCCN(C(=O)c2ccc3nncn3c2)C1 (stereo not drawn),47.87%
7,Cc1cc(C)n(CC2CCCN2C(=O)c2ccc3c(c2)OCCO3)n1 (stereo not drawn),4.07%
8,Cc1cc(C)c2c(c1)NC(=O)C2CC(=O)O (stereo not drawn),33.22%
9,CCS(=O)(=O)NCCNC(=O)c1cnc(-c2ccccc2)nc1,-22.82%
10,CN(CCCOc1ccccc1)Cc1nc2c(cnn2C)c(=O)[nH]1,-31.57%
11,CCNC(=O)NC[C@H]1C[C@@H]2CCN1C[C@@H]2c1cc(-c2cccs2)nn1C,60.6%
12,CC(O)C1CCN(C(=O)Nc2nc(-c3ccccc3)ns2)CC1 (stereo not drawn),-65.84%
13,FC(F)(F)C1CCc2nnc(CNCc3cccs3)n2C1 (stereo not drawn),58.98%
14,Cc1cc(CNC2(CO)CCOCC2)ccc1Br,51.08%
15,CC(C)c1noc(CS(=O)(=O)CC(=O)NCCOc2ccccc2)n1,-38.35%
16,CCCNc1ncc(CN2CCC3(CCNC(=O)CC3)CC2)cn1,56.78%
17,Cc1nc(CN2C[C@H]3C[C@H](C(=O)NCC4CC4)N(C)[C@H]3C2)cs1,55.66%
18,CN(C)C(=O)NC1COC2(CCN(Cc3ccc(N(C)C)cc3)CC2)C1 (stereo not drawn),53.98%
19,Cn1c(CCCNC(=O)Nc2cn[nH]c2)nc2ccccc21,29.13%
20,O=C(O)c1cc(S(=O)(=O)Nc2ccc(F)cc2F)cc2c1OCCO2,-29.54%
21,O=C(C1CCCc2[nH]ncc21)N1CCCC1 (stereo not drawn),-10.01%
22,CN(CC(=O)NCc1cc2ccccc2o1)S(C)(=O)=O,-3.17%

row,Structure (SMILES),INHIBITION
1,COc1ccccc1C1Cn2ccnc2CN1Cc1c[nH]nc1C (stereo not drawn),-67.25%
2,CCCN1CCCC1Cn1nc(C)cc1C (stereo not drawn),60.23%
3,CCCS(=O)(=O)N1CC[C@H]2O[C@@H](c3nc(C)no3)CC[C@H]21,-71.5%
4,CC(C)C(=O)N1CC[C@H]2N(C)CC[C@@]2(C(=O)N2CCOCC2)CC1,35.34%
5,Cc1cc(C)n2ncc(CN3C[C@@H](O)[C@H](Oc4ccccc4)C3)c2n1,-0.44%
6,c1ccc(-c2nc(CNC3CCc4ncnn4C3)cs2)cc1 (stereo not drawn),-7.88%
7,Cc1cc(C(=O)N2CCN(S(C)(=O)=O)[C@@H](C)C2)c(F)cc1F,1.27%
8,O=C1CCCc2[nH]c(=O)c(C(=O)N(CC3CCCCC3)C3CC3)cc21,67.44%
9,Cc1cc(C(C)NC(=O)c2c[nH]c(=O)c(Cl)c2)c(C)o1 (stereo not drawn),25.72%
10,COCCN1C[C@H]2CN(C(=O)NCc3ccccc3)CCN2C1=O,14.21%
11,CN1CCN(Cc2cn3c(n2)CN(Cc2ccncc2)CC3)CC1,51.26%
12,Cc1nccn1CCC1CCN(C2CCC3(CCNCC3)CC2)CC1,34.52%
13,CCOc1ccc(CNC(=O)c2cnc(OC)nc2)cc1,58.98%
14,CCc1nnc(CN(CC)C(=O)C2CC(=O)N(C(C)(C)C)C2)o1 (stereo not drawn),50.86%
15,CN1C(=O)C2(CCN(CC3CCC3)C2)c2ccccc21 (stereo not drawn),19.05%
16,CC(N)C(=O)N1CCC(Oc2cccc(C(F)(F)F)c2)CC1 (stereo not drawn),48.21%
17,O=C(c1ccc(S(=O)(=O)N2CCSCC2)cc1)N1CCC(O)C1 (stereo not drawn),-57.76%
18,CC(C)c1cc(N[C@H](C(N)=O)C(C)C)n2nccc2n1,-48.3%
19,COc1cc(N2C[C@@H]3COC[C@]3(COc3ccc(C#N)cn3)C2)ncn1,-15.95%
20,CCc1ncc(S(C)(=O)=O)c(C2CCCNC2)n1 (stereo not drawn),18.8%
21,Cc1csc(N2CCCN(C(=O)c3c(C)oc(C)c3C)CC2)n1,-1.5%
22,CC(C)N(C)CCC(=O)N1CCCC(c2ccc(C(=O)O)cc2)C1 (stereo not drawn),-1.98%

row,Structure (SMILES),INHIBITION
1,O=C(c1cccc(S(=O)(=O)NCCCn2cccn2)c1)N1CCOCC1,30.8%
2,CN1CCN(C[C@@H]2CN(C(=O)NCC3CCCCC3)C[C@@H]2CO)CC1,-26.04%
3,O=C(C1CCC1)N1C[C@@H]2CN(c3ccccc3)C(=O)[C@@H]2C1,49.07%
4,O=S(=O)(NC1=NCN(CCc2cccs2)CN1)c1ccc(Br)cc1,50.67%
5,CCN(Cc1nonc1C)C(=O)c1cc(C(F)(F)F)nn1C,-12.5%
6,CNc1cc(C2CCCN2C(=O)c2ccc3oc(=O)n(C)c3c2)ccn1 (stereo not drawn),11.71%
7,CC(Cn1cccn1)NCc1nc(-c2ccc3c(c2)OCO3)no1 (stereo not drawn),-35.26%
8,O=C(Nc1cccnc1)C1Cc2nc(-c3ccsc3)sc2N1CC1CC1 (stereo not drawn),18.2%
9,CNc1nc(C2CCCN2C(C)=O)nc2c1CN(CCO)CC2 (stereo not drawn),-0.83%
10,CC(CN1CCOCC1)N(Cc1ccccc1)Cc1ccncc1 (stereo not drawn),8.73%
11,CCC(CC)CN1C[C@@H]2OCCN(Cc3cnn(C)c3)[C@@H]2C1,56.78%
12,N#Cc1csc(CNCCOc2ccc(Cl)cn2)c1,10.91%
13,Cn1cccc1C(=O)N1CCC2(CC1)CN(S(C)(=O)=O)c1ccccc12,38.64%
14,O=C(O)[C@]12CCCN(Cc3ccsc3)C[C@H]1CN(c1ncccn1)C2,53.55%
15,CNC(=O)CC1CCN(C(=O)NCC2(c3ccccc3F)CC2)CC1,-23.23%
16,Cc1cc(NCCCC(F)(F)F)n2nc(C)cc2n1,-2.24%
17,Cc1nn(C)c(Oc2ccc(Cl)cc2)c1CN1CCOC(CN)C1 (stereo not drawn),48.21%
18,Cc1[nH]c2ccccc2c1-c1ccnc(NCCN2CCCCC2)n1,-2.21%
19,CNc1cc(C)nc(C2COCCN2Cc2csc(C)n2)n1 (stereo not drawn),52.03%
20,N#Cc1cccc(CN2Cc3nccn3CC(COCC3CC3)C2)c1 (stereo not drawn),-17.39%
21,Cc1ccc(-c2noc(CN3CC(n4cc(C)cn4)C3)n2)cc1,-21.39%
22,Cc1cc(NCc2ccccc2CN2CCCCC2)n2ncnc2n1,-1.87%

row,Structure (SMILES),INHIBITION
1,CC(C)(CNc1ccc(S(=O)(=O)C(F)F)cc1)N1CCOCC1,5.02%
2,CCCN(C(=O)c1cc2c([nH]c1=O)CCCC2=O)C1CCCCC1,22%
3,Cn1cc(-c2ncc3c(c2C(=O)O)CCN(Cc2ccco2)C3)cn1,2.26%
4,CCOCC1CN(Cc2ccoc2)Cc2nn(C)cc21 (stereo not drawn),-55.93%
5,O=C(NCCCn1cccn1)N1CCCC1c1cccs1 (stereo not drawn),-13.45%
6,COc1c(CNC2CCN(c3ncccn3)CC2)c(C(C)C)nn1C,-79.53%
7,CCN1CCC(CC(=O)NCC(O)c2ccc3ccccc3c2)CC1 (stereo not drawn),52.08%
8,CC1CCN(CCCNC(=O)C2CCCCC2)CC1,1.41%
9,FC(F)(F)c1ccc2nc([C@H]3CCN(C4CCCCC4)C3)[nH]c2c1,-5.77%
10,CCOCC(=O)N1C[C@H]2CCC[C@@]2(COC)C1,42.4%
11,COCC(NC(=O)c1cc(NC(C)=O)ccc1Cl)c1ccnn1C (stereo not drawn),21.97%
12,COc1cccc(SCCCn2cnc3c(N)ncnc32)c1,52.19%
13,Cc1noc(C)c1-c1cncc(C2CCCN2Cc2cn(C)cn2)n1 (stereo not drawn),50.32%
14,Cc1ccc(C(=O)N2CCC3(CC2)CCN(Cc2ccccn2)C3=O)o1,2.5%
15,CCN(Cc1cccc(C(N)=O)c1)c1ccccc1,36.74%
16,CC(C)(C)CC(NC(=O)N1CCC(C(N)=O)CC1)C(F)(F)F (stereo not drawn),4.34%
17,Cc1nc(C)n(CC2CCCN2CC(=O)Nc2cc(C(C)C)no2)n1 (stereo not drawn),35.42%
18,O=S(=O)(c1ccccc1F)N1CCCCC1c1cc[nH]n1 (stereo not drawn),-16.62%
19,Cc1csc(C(=O)N2CC(S(=O)(=O)C3CCCCC3)C2)c1,-15.37%
20,COc1ncc(C2(O)CCN(Cc3cc(F)ccc3F)CC2)c(OC)n1,-48.87%
